# Data from PubChem BioAssay AID651702 (NMMLSC, 2012).
# The campaign covered roughly 360,000 compounds. About 2,400 (0.67%) were called active. The full list was thinned out, with actives kept by preference. Unmarked numbers belong to inactive results.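 How the source made its calls: active means inhibition above about 55% (limit read from the data); inconclusive means no clear call, values can overlap the other calls; inactive means the rest.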
# Assay: LAMP-1 surface exposure blockers, TALL-104 cells – cell-based, flow cytometry, MLPCN library, primary screen (AID 651702)
# Conditions: TALL-104 LAMP-1 surface exposure, at 10 µM, stronger effect = higher value, cells stimulated with thapsigargin and PMA
row,Compound,inhibition
1,Cc1ccc(N(CC(=O)Nc2cc(C)cc(C)c2)S(=O)(=O)c2cccc3nonc23)cc1,2.1%
2,Cc1ccccc1CSCCNC(=O)c1ccc(N(C)S(=O)(=O)c2ccccc2)cc1,6.2%
3,CC(C)(C)NC(=O)CN(Cc1cccs1)C(=O)CNS(=O)(=O)c1ccccc1,-2.2%
4,COc1ccc(C2C(C(C)=O)=C(O)C(=O)N2CCc2c[nH]c3ccccc23)cc1 (configuration not stated),0.4%
5,CC[C@@H]1CCCCc2ccccc2[C@@H](C(=O)C[C@H](O)CC(C)=O)OC1=O,-4.4%
6,CC(=O)C[C@@H](O)CC(=O)[C@H]1OC(=O)CCCCCCc2ccccc21,58.1% (active)
7,O=C(CCS(=O)(=O)c1ccccc1)NC1CCCC1,-1.3%
8,CCOc1ccc(NS(=O)(=O)c2ccc(C(=O)NCC(c3ccccc3OC)N3CCCC3)cc2)cc1 (configuration not stated),-1.8%
9,O=C(COc1coc(CN2CCN(c3ccccc3)CC2)cc1=O)Nc1ccccc1F,10.5%
10,CCc1ccc(-c2cc(C(=O)NN3CCN(C)CC3)c3ccccc3n2)cc1,-2.9%
11,COc1cc2c(cc1OC)C(c1ccccc1Br)NC(=O)C2 (configuration not stated),1.4%
12,CCc1ccccc1N(CC(=O)NCCSCc1ccco1)S(C)(=O)=O,-0.4%
13,COc1ccccc1C(=O)NCCC(=O)NN1C(=O)NC2(CCCCC2)C1=O,4%
14,Cc1ccccc1OS(=O)(=O)c1cccc([N+](=O)[O-])c1,-1.4%
15,Cc1cnc(C(=O)OCC(=O)NCCCc2ccccc2)cn1,-0.1%
16,CCCCC(CC)CNCc1cccn1CCN1CCOCC1 (configuration not stated),19.8%
17,C/C=C/c1ccc(OCC(O)CN2CCCCCCC2)c(OC)c1 (configuration not stated),-1%
18,CS(=O)(=O)N(CC(O)Cn1c2ccccc2c2ccccc21)c1cccc2ccccc12 (configuration not stated),86.5% (active)
19,CCOc1cnc(-c2c(-c3ccccc3Cl)noc2C)o1,1.2%

row,Compound,inhibition
1,Cn1sc(=O)c2cc(S(=O)(=O)NC3CC3)ccc21,100% (active)
2,Cc1ccc(OCCC(=O)OCC(=O)N2c3ccccc3NC(=O)C2(C)C)cc1,3.1%
3,CCc1ccc(Nc2n[n+](-c3ccccc3)c(-c3cccc(Cl)c3Cl)s2)cc1,5.9%
4,CCCNC(=O)C[C@@H]1CC[C@@H]2[C@H](COC[C@H](O)CN2C(=O)c2cc(Cl)cc(Cl)c2)O1,-2.9%
5,COC(=O)CCc1sc(Nc2ccc(Br)cc2)nc1-c1ccc(OC)cc1,7.1%
6,CSCCC(NC(=O)COc1ccccc1)C(=O)N1CCN(c2cccc(C(F)(F)F)c2)CC1 (configuration not stated),1.5%
7,C=CCn1c(CCNC(=O)c2ccccc2F)nnc1SCC(=O)Nc1ccc(OC)cc1,-1.4%
8,Cc1cccc(NC(=O)c2cccc(C(=O)Nc3cccc(C)c3C)n2)c1C,-1.9%
9,Nc1c(C(=O)c2cccs2)sc2nsc(SCCN3CCCCC3)c12,94.6% (active)
10,Cc1cnc(C(=O)OCC(=O)N2CCc3ccccc32)cn1,0.3%
11,Cc1ccc(S(=O)(=O)NCC(=O)NNC(=O)c2ccc(Br)cc2)cc1C,-1.3%
12,Cc1ccc(C)c(NC(=O)CCC(=O)N/N=C2/CC(=O)CC(C)(C)C2)c1,3.3%
13,COc1ccc(C(=O)NCC2CCCO2)cc1S(=O)(=O)NCc1ccc(Cl)cc1 (configuration not stated),-5.7%
14,O=S(=O)(Nc1ccc(O)c2ccccc12)c1ccc(OC(F)(F)F)cc1,60.2% (active)
15,COc1cccc(NC(=O)C2CCCN2C(=O)OCc2ccccc2)c1 (configuration not stated),-0.8%
16,CCOc1ccc(OCCSc2nc3ccccc3n2CC(=O)O)cc1,-4.7%
17,CC1CCC(CN2CCN=C2N(C)C)CC1 (configuration not stated),8.2%
18,CC(C)Cn1cnc2c(SCc3ccc(Cl)cc3)nc(N)nc21,90.1% (active)
19,COc1ccc2c(c1)c(C(=O)N/N=C/c1cccs1)c(C)n2C,0.8%

row,Compound,inhibition
1,COC(=O)[C@H](Cc1ccccc1)NC(=O)[C@@H]1C[C@H]1[C@@H](NC(=O)OCc1ccccc1)c1ccccc1,106% (active)
2,CC(C)C(=O)NCc1cc(-c2ccc(Cl)cc2)no1,0.2%
3,Cc1cccc(OCC(O)Cn2c(=N)n(CCN3CCOCC3)c3ccccc32)c1 (configuration not stated),1.7%
4,COc1cccc(CN(C)CC(=O)NCc2ccccc2Cl)c1OC,-3.5%
5,O=C(COC(=O)/C=C/c1cccc(Cl)c1)NCc1cccs1,18.2%
6,CCCCN(CCCC)CC(O)Cn1c2ccccc2c(=O)c2ccccc21 (configuration not stated),11.9%
7,CN1CCN(C2=NCCO2)CC1,-6.4%
8,CC[C@@H]1CC2=C(C(=O)OC(C)(C)O2)[C@@H](CC)O1,-0.8%
9,Cn1c(C(=O)N2CCCC(C(=O)NCc3ccccc3)C2)cc2sccc21 (configuration not stated),-4.6%
10,Nc1cc(N)nc(SCc2ccc(Cl)cc2)n1,0.3%
11,C=CCn1c(SCc2ccc(Cl)c(Cl)c2)nnc1C(CO)NC(=O)c1ccc(OC)cc1 (configuration not stated),0.1%
12,CC(C)(C)n1nc2c(c1NC(=O)c1cc3ccccc3o1)CSC2,0%
13,COc1ccccc1N1CCN(c2ncnc3sc(C)c(-c4ccccc4)c23)CC1,57.5% (active)
14,C=CCn1c(SCc2csc(C)n2)nc2scc(-c3ccc(C)o3)c2c1=O,62.3% (active)
15,COc1ccc(-c2c(-c3ccc(OC)cc3O)nc(C)nc2C(F)(F)F)cc1,27.6%
16,O=C(Nc1ccc(Br)cc1)c1cccc(NC(=O)C2C3CC4OC(=O)C2C4C3)c1 (configuration not stated),11%
17,Cc1cccc(C)c1NC(=O)C(Cl)C(=O)c1ccccc1 (configuration not stated),72.7% (active)
18,CCCn1nc(C(=O)Nc2ccc3nc(C)sc3c2)c2ccccc2c1=O,-2.4%
19,CCCCC[C@H](C)N1C[C@@H](COCc2ccccc2)Oc2cc(N3CCC[C@@H]3CO)ccc2S1(=O)=O,0.2%
